Assay results published in PubChem BioAssay AID1159580 (chemical genetic matrix, 2015).
The whole screen tested about 5,500 compounds, of which about 2,000 (36%) were called active. Inconclusive results (about 18%) are left out. Cut-off read from the data, not from the text of the source: active = normalized growth mostly below about 0.91 (no sharp cut-off); inconclusive = no clear call, values can overlap the other calls; inactive = mostly above about 0.92. The list shows a part of the results.

Assay: chemical genetic growth profiling, strain panel (AID 1159580);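 note: tested at 20 µM; growth read once vehicle control cultures reached saturation at 30 °C; 1 = growth at the plate median or of vehicle wells; lower values mean less growth of the strain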
Conditions: growth OD

Measured: normalized growth

Nc1c(Br)cc(Br)cc1CNC1CCC(O)CC1 (stereo not given)
inactive: S. cerevisiae deletion strains, locus YJR066W, strain TOR1, stronger effect = lower value 0.936 | S. cerevisiae deletion strains, locus YKL009W, strain mrt4, stronger effect = lower value 0.985 | S. cerevisiae deletion strains, locus YKL068W, stronger effect = lower value 0.997 | S. cerevisiae deletion strains, locus YKL085W, strain MDH1 (second series), stronger effect = lower value 1 | S. cerevisiae deletion strains, locus YKL085W, strain MDH1, stronger effect = lower value 1 | S. cerevisiae deletion strains, locus YKL160W, strain elf1, stronger effect = lower value 1 | S. cerevisiae deletion strains, locus YKL190W, strain CNB1, stronger effect = lower value 1.01 | S. cerevisiae deletion strains, locus YKR001C, strain vps1, stronger effect = lower value 0.994 | S. cerevisiae deletion strains, locus YKR026C, strain gcn3, stronger effect = lower value 1.01 | S. cerevisiae deletion strains, locus YKR091W, strain srl3, stronger effect = lower value 1.02 | S. cerevisiae deletion strains, locus YLL001W, strain dnm1, stronger effect = lower value 1.02 | S. cerevisiae deletion strains, locus YLL026W, stronger effect = lower value 1.01 | S. cerevisiae deletion strains, locus YLL041C, strain sdh2, stronger effect = lower value 0.993 | S. cerevisiae deletion strains, locus YLR027C, strain aat2, stronger effect = lower value 0.997 | S. cerevisiae deletion strains, locus YLR039C, strain RIC1, stronger effect = lower value 1.03 | S. cerevisiae deletion strains, locus YLR058C, strain SHM2, stronger effect = lower value 1 | S. cerevisiae deletion strains, locus YLR102C, strain apc9, stronger effect = lower value 1.01 | S. cerevisiae deletion strains, locus YLR113W, strain HOG1, stronger effect = lower value 1.07 | S. cerevisiae deletion strains, locus YLR221C, strain rsa3, stronger effect = lower value 1.01 | S. cerevisiae deletion strains, locus YLR258W, strain gsy2, stronger effect = lower value 1 | S. cerevisiae deletion strains, locus YLR262C, strain YPT6 (second series), stronger effect = lower value 0.974 | S. cerevisiae deletion strains, locus YLR262C, strain YPT6, stronger effect = lower value 1.04 | S. cerevisiae deletion strains, locus YLR268W, strain sec22, stronger effect = lower value 0.982 | S. cerevisiae deletion strains, locus YLR320W, strain mms22, stronger effect = lower value 1.03 | S. cerevisiae deletion strains, locus YLR330W, strain CHS5, stronger effect = lower value 1.01 | S. cerevisiae deletion strains, locus YLR342W, strain FKS1 (second series), stronger effect = lower value 1.01 | S. cerevisiae deletion strains, locus YLR342W, strain FKS1, stronger effect = lower value 1.02 | S. cerevisiae deletion strains, locus YLR357W, strain rsc2, stronger effect = lower value 1.03 | S. cerevisiae deletion strains, locus YLR370C, strain arc18, stronger effect = lower value 0.997 | S. cerevisiae deletion strains, locus YLR371W, strain rom2, stronger effect = lower value 1.01 | S. cerevisiae deletion strains, locus YLR384C, strain iki3, stronger effect = lower value 1.01 | S. cerevisiae deletion strains, locus YLR418C, strain cdc73, stronger effect = lower value 0.949 | S. cerevisiae deletion strains, locus YML016C, strain PPZ1, stronger effect = lower value 1 | S. cerevisiae deletion strains, locus YML032C, strain rad52, stronger effect = lower value 0.996 | S. cerevisiae deletion strains, locus YML120C, strain ndi1, stronger effect = lower value 1.05 | S. cerevisiae deletion strains, locus YML124C, strain tub3, stronger effect = lower value 0.996 | S. cerevisiae deletion strains, locus YMR058W, strain fet3, stronger effect = lower value 1.02 | S. cerevisiae deletion strains, locus YMR078C, strain ctf18, stronger effect = lower value 1.01 | S. cerevisiae deletion strains, locus YMR125W, strain sto1, stronger effect = lower value 1.01 | S. cerevisiae deletion strains, locus YMR129W, stronger effect = lower value 1.02 | S. cerevisiae deletion strains, locus YMR205C, strain PFK2, stronger effect = lower value 1 | S. cerevisiae deletion strains, locus YMR223W, strain ubp8, stronger effect = lower value 0.991 | S. cerevisiae deletion strains, locus YMR231W, strain pep5, stronger effect = lower value 1.02 | S. cerevisiae deletion strains, locus YMR307W, strain GAS1, stronger effect = lower value 1.12 | S. cerevisiae deletion strains, locus YNL067W, strain RPL9B, stronger effect = lower value 0.994 | S. cerevisiae deletion strains, locus YNL071W, strain lat1, stronger effect = lower value 1.01 | S. cerevisiae deletion strains, locus YNL128W, strain TEP1, stronger effect = lower value 1.02 | S. cerevisiae deletion strains, locus YNL153C, strain GIM3, stronger effect = lower value 0.99 | S. cerevisiae deletion strains, locus YNL183C, strain NPR1, stronger effect = lower value 0.981 | S. cerevisiae deletion strains, locus YNL209W, strain ssb2, stronger effect = lower value 1 | S. cerevisiae deletion strains, locus YNL233W, strain BNI4, stronger effect = lower value 0.991 | S. cerevisiae deletion strains, locus YNL248C, strain rpa49, stronger effect = lower value 1 | S. cerevisiae deletion strains, locus YNL250W, strain rad50, stronger effect = lower value 0.994 | S. cerevisiae deletion strains, locus YNL271C, strain bni1, stronger effect = lower value 1 | S. cerevisiae deletion strains, locus YNL298W, strain CLA4, stronger effect = lower value 1.03 | S. cerevisiae deletion strains, locus YNL307C, strain MCK1, stronger effect = lower value 1.01 | S. cerevisiae deletion strains, locus YNL322C, strain KRE1 (second series), stronger effect = lower value 1.02 | S. cerevisiae deletion strains, locus YNL322C, strain KRE1, stronger effect = lower value 1 | S. cerevisiae deletion strains, locus YNR049C, strain mso1, stronger effect = lower value 0.987 | S. cerevisiae deletion strains, locus YNR052C, strain pop2, stronger effect = lower value 1 | S. cerevisiae deletion strains, locus YOL006C, strain TOP1, stronger effect = lower value 0.95 | S. cerevisiae deletion strains, locus YOL012C, strain htz1 0.731 | S. cerevisiae deletion strains, locus YOL147C, strain pex11, stronger effect = lower value 0.998 | S. cerevisiae deletion strains, locus YOR001W, strain rrp6, stronger effect = lower value 0.996 | S. cerevisiae deletion strains, locus YOR061W, strain CKA2, stronger effect = lower value 1.01 | S. cerevisiae deletion strains, locus YOR069W, strain VPS5, stronger effect = lower value 1 | S. cerevisiae deletion strains, locus YOR070C, strain gyp1, stronger effect = lower value 1 | S. cerevisiae deletion strains, locus YOR080W, strain dia2, stronger effect = lower value 1.02 | S. cerevisiae deletion strains, locus YOR083W, strain WHI5, stronger effect = lower value 0.997 | S. cerevisiae deletion strains, locus YOR106W, strain vam3, stronger effect = lower value 1.02 | S. cerevisiae deletion strains, locus YOR136W, strain idh2, stronger effect = lower value 0.995 | S. cerevisiae deletion strains, locus YOR144C, strain elg1, stronger effect = lower value 0.994 | S. cerevisiae deletion strains, locus YOR184W, strain ser1, stronger effect = lower value 0.992 | S. cerevisiae deletion strains, locus YOR231W, strain MKK1, stronger effect = lower value 1.06 | S. cerevisiae deletion strains, locus YOR265W, strain rbl2, stronger effect = lower value 1.01 | S. cerevisiae deletion strains, locus YOR270C, strain vph1, stronger effect = lower value 1.01 | S. cerevisiae deletion strains, locus YOR290C, strain snf2, stronger effect = lower value 0.984 | S. cerevisiae deletion strains, locus YOR316C, strain cot1, stronger effect = lower value 1 | S. cerevisiae deletion strains, locus YPL051W, strain arl3, stronger effect = lower value 1.01 | S. cerevisiae deletion strains, locus YPL055C, strain LGE1, stronger effect = lower value 0.978 | S. cerevisiae deletion strains, locus YPL078C, strain atp4, stronger effect = lower value 0.999 | S. cerevisiae deletion strains, locus YPL106C, strain sse1, stronger effect = lower value 1.03 | S. cerevisiae deletion strains, locus YPL240C, strain hsp82, stronger effect = lower value 1.01 | S. cerevisiae deletion strains, locus YPL256C, strain CLN2, stronger effect = lower value 1.06 | S. cerevisiae deletion strains, locus YPR119W, strain clb2, stronger effect = lower value 1 | S. cerevisiae deletion strains, locus YPR141C, strain kar3, stronger effect = lower value 0.99 | S. cerevisiae deletion strains, locus YPR163C, strain tif3, stronger effect = lower value 1 | S. cerevisiae deletion strains, locus YPR167C, strain met16, stronger effect = lower value 0.998 | S. cerevisiae deletion strains, strain wtn01, stronger effect = lower value 1 | S. cerevisiae strains, strain wild type, stronger effect = lower value 1.01
